Residue numbers refer to the chain shown, from its start.
Assays:
Test in all cases: PBM; 200 nM protein, PBS
Conditions in all cases: dsDNA, one strand shown
HOXB4 [1] = target: HOXB4 (Homo sapiens, UniProt P17483 148-234)
VENTX [2] = target: T1, VENTX (Homo sapiens, UniProt O95231 78-163, R121Q)
T1 sequence: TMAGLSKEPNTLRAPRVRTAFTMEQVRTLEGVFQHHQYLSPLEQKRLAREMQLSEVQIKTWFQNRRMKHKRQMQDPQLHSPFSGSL

HOXB9 [3] = target: HOXB9 (Homo sapiens, UniProt P17482 171-250, T197M)
HOXA4 [4] = target: HOXA4 (Homo sapiens, UniProt Q00056 201-287, W262R)
HOXC9 [5] = target: HOXC9 (Homo sapiens, UniProt P31274 178-260, K195R)
HOXA7 [6] = target: HOXA7 (Homo sapiens, UniProt P31268 116-202)
HOXC10 [7] = target: HOXC10 (Homo sapiens, UniProt Q9NYD6 254-340)
VENTX [8] = target: T2, VENTX (Homo sapiens, UniProt O95231 78-163, Y115F)
T2 sequence: T1 sequence with Y38F, Q44R

HOXB6 [9] = target: HOXB6 (Homo sapiens, UniProt P17509 132-218, K202E)
HOXA2 [10] = target: HOXA2 (Homo sapiens, UniProt O43364 129-215, R185T)
HOXA4 [11] = target: HOXA4 (Homo sapiens, UniProt Q00056 201-287, R217L)
HOXB9 [12] = target: HOXB9 (Homo sapiens, UniProt P17482 171-250)
HOXB4 [13] = target: HOXB4 (Homo sapiens, UniProt P17483 148-234, V174I)
HOXC9 [14] = target: HOXC9 (Homo sapiens, UniProt P31274 178-260)
HOXD13 [15] = target: HOXD13 (Homo sapiens, UniProt P35453 263-343, T313R)
HOXC9 [16] = target: HOXC9 (Homo sapiens, UniProt P31274 178-260, R193K)
HOXA2 [17] = target: HOXA2 (Homo sapiens, UniProt O43364 129-215, R185K)
HOXD13 [18] = target: HOXD13 (Homo sapiens, UniProt P35453 263-343)
HOXA4 [19] = target: HOXA4 (Homo sapiens, UniProt Q00056 201-287)
HOXC10 [20] = target: HOXC10 (Homo sapiens, UniProt Q9NYD6 254-340, K271E)
VAX1 [21] = target: VAX1 (Homo sapiens, UniProt Q5SQQ9 86-172)
HOXD13 [22] = target: HOXD13 (Homo sapiens, UniProt P35453 263-343, T313A)
HOXB9 [23] = target: HOXB9 (Homo sapiens, UniProt P17482 171-250, R186Q)
HOXC9 [24] = target: HOXC9 (Homo sapiens, UniProt P31274 178-260, R222W)
VAX1 [25] = target: VAX1 (Homo sapiens, UniProt Q5SQQ9 86-172, T142I)
HOXA2 [26] = target: HOXA2 (Homo sapiens, UniProt O43364 129-215, Y150S)
HOXA7 [27] = target: HOXA7 (Homo sapiens, UniProt P31268 116-202, W177C)
HOXA4 [28] = target: HOXA4 (Homo sapiens, UniProt Q00056 201-287, W262F)
HOXA2 [29] = target: HOXA2 (Homo sapiens, UniProt O43364 129-215)
VAX1 [30] = target: VAX1 (Homo sapiens, UniProt Q5SQQ9 86-172, K157R)
HOXB6 [31] = target: HOXB6 (Homo sapiens, UniProt P17509 132-218)
VENTX [32] = target: T3, VENTX (Homo sapiens, UniProt O95231 78-163)
T3 sequence: T1 sequence with Q44R

Chain of HOXB4 (Homo sapiens, UniProt P17483 148-234) (P17483 148-234): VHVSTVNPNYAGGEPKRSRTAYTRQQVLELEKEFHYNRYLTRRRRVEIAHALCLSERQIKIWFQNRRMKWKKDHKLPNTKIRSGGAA
Chain of HOXB4 (Homo sapiens, UniProt P17483 148-234, V174I) (P17483 148-234 V174I): as the sequence (P17483 148-234) above, with V27I counted along it
Chain of HOXB9 (Homo sapiens, UniProt P17482 171-250, T197M) (P17482 171-250 T197M): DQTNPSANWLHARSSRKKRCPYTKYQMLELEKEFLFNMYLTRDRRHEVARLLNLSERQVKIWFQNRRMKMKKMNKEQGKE
Chain of HOXA2 (Homo sapiens, UniProt O43364 129-215, Y150S) (O43364 129-215 Y150S): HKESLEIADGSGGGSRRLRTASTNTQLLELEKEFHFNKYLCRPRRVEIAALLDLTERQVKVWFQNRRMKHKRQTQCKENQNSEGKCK
Chain of HOXB6 (Homo sapiens, UniProt P17509 132-218, K202E) (P17509 132-218 K202E): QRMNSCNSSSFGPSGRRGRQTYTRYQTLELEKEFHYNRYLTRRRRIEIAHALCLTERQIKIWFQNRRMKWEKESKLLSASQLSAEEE
Chain of VAX1 (Homo sapiens, UniProt Q5SQQ9 86-172, K157R) (Q5SQQ9 86-172 K157R): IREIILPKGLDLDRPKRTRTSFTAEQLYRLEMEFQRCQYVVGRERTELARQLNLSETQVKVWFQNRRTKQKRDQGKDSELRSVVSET
Chain of HOXD13 (Homo sapiens, UniProt P35453 263-343, T313R) (P35453 263-343 T313R): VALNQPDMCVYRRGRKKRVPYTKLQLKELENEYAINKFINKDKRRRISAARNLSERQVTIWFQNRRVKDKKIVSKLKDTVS
Chain of HOXB6 (Homo sapiens, UniProt P17509 132-218) (P17509 132-218): as the sequence (P17509 132-218 K202E) above, with E71K counted along it
Chain of HOXC10 (Homo sapiens, UniProt Q9NYD6 254-340) (Q9NYD6 254-340): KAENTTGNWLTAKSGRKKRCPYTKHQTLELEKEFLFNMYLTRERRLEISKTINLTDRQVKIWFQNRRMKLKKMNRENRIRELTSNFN
Chain of HOXC9 (Homo sapiens, UniProt P31274 178-260, R222W) (P31274 178-260 R222W): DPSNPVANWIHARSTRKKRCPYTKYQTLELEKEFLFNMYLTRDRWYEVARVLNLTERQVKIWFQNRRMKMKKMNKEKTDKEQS
Chain of HOXA4 (Homo sapiens, UniProt Q00056 201-287, W262R) (Q00056 201-287 W262R): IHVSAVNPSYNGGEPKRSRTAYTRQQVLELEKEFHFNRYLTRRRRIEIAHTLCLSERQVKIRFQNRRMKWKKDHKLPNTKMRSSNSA
Chain of HOXC9 (Homo sapiens, UniProt P31274 178-260) (P31274 178-260): as the sequence (P31274 178-260 R222W) above, with W45R counted along it
Chain of HOXC10 (Homo sapiens, UniProt Q9NYD6 254-340, K271E) (Q9NYD6 254-340 K271E): as the sequence (Q9NYD6 254-340) above, with K18E counted along it
Chain of VAX1 (Homo sapiens, UniProt Q5SQQ9 86-172) (Q5SQQ9 86-172): as the sequence (Q5SQQ9 86-172 K157R) above, with R72K counted along it
Chain of HOXC9 (Homo sapiens, UniProt P31274 178-260, K195R) (P31274 178-260 K195R): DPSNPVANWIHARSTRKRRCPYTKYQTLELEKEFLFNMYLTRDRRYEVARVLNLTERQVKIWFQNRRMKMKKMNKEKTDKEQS
Chain of HOXA2 (Homo sapiens, UniProt O43364 129-215, R185T) (O43364 129-215 R185T): as the sequence (O43364 129-215 Y150S) above, with S22Y, R57T counted along it
Chain of HOXB9 (Homo sapiens, UniProt P17482 171-250, R186Q) (P17482 171-250 R186Q): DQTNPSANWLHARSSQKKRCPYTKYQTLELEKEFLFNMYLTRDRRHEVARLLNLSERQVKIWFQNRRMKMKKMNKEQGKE
Chain of HOXA4 (Homo sapiens, UniProt Q00056 201-287, R217L) (Q00056 201-287 R217L): as the sequence (Q00056 201-287 W262R) above, with R17L, R62W counted along it
Chain of HOXA4 (Homo sapiens, UniProt Q00056 201-287, W262F) (Q00056 201-287 W262F): as the sequence (Q00056 201-287 W262R) above, with R62F counted along it
Chain of HOXA7 (Homo sapiens, UniProt P31268 116-202, W177C) (P31268 116-202 W177C): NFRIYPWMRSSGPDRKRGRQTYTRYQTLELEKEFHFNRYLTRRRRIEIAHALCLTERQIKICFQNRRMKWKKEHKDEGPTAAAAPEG
Chain of HOXA4 (Homo sapiens, UniProt Q00056 201-287) (Q00056 201-287): as the sequence (Q00056 201-287 W262R) above, with R62W counted along it
Chain of HOXB9 (Homo sapiens, UniProt P17482 171-250) (P17482 171-250): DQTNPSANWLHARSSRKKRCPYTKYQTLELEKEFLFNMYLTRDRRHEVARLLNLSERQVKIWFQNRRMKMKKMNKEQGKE
Chain of HOXA7 (Homo sapiens, UniProt P31268 116-202) (P31268 116-202): as the sequence (P31268 116-202 W177C) above, with C62W counted along it
Chain of HOXC9 (Homo sapiens, UniProt P31274 178-260, R193K) (P31274 178-260 R193K): as the sequence (P31274 178-260 R222W) above, with R16K, W45R counted along it
Chain of VAX1 (Homo sapiens, UniProt Q5SQQ9 86-172, T142I) (Q5SQQ9 86-172 T142I): as the sequence (Q5SQQ9 86-172 K157R) above, with T57I, R72K counted along it
Chain of HOXD13 (Homo sapiens, UniProt P35453 263-343, T313A) (P35453 263-343 T313A): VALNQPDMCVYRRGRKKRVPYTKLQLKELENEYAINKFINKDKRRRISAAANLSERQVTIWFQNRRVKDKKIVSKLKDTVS
Chain of HOXA2 (Homo sapiens, UniProt O43364 129-215, R185K) (O43364 129-215 R185K): as the sequence (O43364 129-215 Y150S) above, with S22Y, R57K counted along it
Chain of HOXD13 (Homo sapiens, UniProt P35453 263-343) (P35453 263-343): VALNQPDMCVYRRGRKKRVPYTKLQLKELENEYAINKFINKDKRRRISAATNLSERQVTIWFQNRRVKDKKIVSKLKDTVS
Chain of HOXA2 (Homo sapiens, UniProt O43364 129-215) (O43364 129-215): as the sequence (O43364 129-215 Y150S) above, with S22Y counted along it

ATCATTAA
binding signal (HOXB4 [1]): 13.5 upbm affinity estimate (log intensity, higher = more binding, comparable within an allelic series) | binding signal (VENTX [2]): 11.7 upbm affinity estimate (log intensity, higher = more binding, comparable within an allelic series) | binding signal (HOXB9 [3]): 10.3 upbm affinity estimate (log intensity, higher = more binding, comparable within an allelic series) | binding signal (HOXA4 [4]): 10.9 upbm affinity estimate (log intensity, higher = more binding, comparable within an allelic series) | binding signal (HOXC9 [5]): 12.8 upbm affinity estimate (log intensity, higher = more binding, comparable within an allelic series) | binding signal (HOXA7 [6]): 11.7 upbm affinity estimate (log intensity, higher = more binding, comparable within an allelic series) | binding signal (HOXC10 [7]): 12.4 upbm affinity estimate (log intensity, higher = more binding, comparable within an allelic series) | binding signal (VENTX [8]): 11.7 upbm affinity estimate (log intensity, higher = more binding, comparable within an allelic series) | binding signal (HOXB6 [9]): 10.2 upbm affinity estimate (log intensity, higher = more binding, comparable within an allelic series) | binding signal (HOXA2 [10]): 13 upbm affinity estimate (log intensity, higher = more binding, comparable within an allelic series) | binding signal (HOXA4 [11]): 12.9 upbm affinity estimate (log intensity, higher = more binding, comparable within an allelic series) | binding signal (HOXB9 [12]): 12.1 upbm affinity estimate (log intensity, higher = more binding, comparable within an allelic series) | binding signal (HOXB4 [13]): 14.2 upbm affinity estimate (log intensity, higher = more binding, comparable within an allelic series) | binding signal (HOXC9 [14]): 12.8 upbm affinity estimate (log intensity, higher = more binding, comparable within an allelic series) | binding signal (HOXD13 [15]): 10.7 upbm affinity estimate (log intensity, higher = more binding, comparable within an allelic series) | binding signal (HOXC9 [16]): 12.8 upbm affinity estimate (log intensity, higher = more binding, comparable within an allelic series) | binding signal (HOXA2 [17]): 13.5 upbm affinity estimate (log intensity, higher = more binding, comparable within an allelic series) | binding signal (HOXD13 [18]): 11.8 upbm affinity estimate (log intensity, higher = more binding, comparable within an allelic series) | binding signal (HOXA4 [19]): 14.2 upbm affinity estimate (log intensity, higher = more binding, comparable within an allelic series) | binding signal (HOXC10 [20]): 12.3 upbm affinity estimate (log intensity, higher = more binding, comparable within an allelic series) | binding signal (VAX1 [21]): 13.2 upbm affinity estimate (log intensity, higher = more binding, comparable within an allelic series) | binding signal (HOXD13 [22]): 11.7 upbm affinity estimate (log intensity, higher = more binding, comparable within an allelic series) | binding signal (HOXB9 [23]): 11.8 upbm affinity estimate (log intensity, higher = more binding, comparable within an allelic series) | binding signal (HOXC9 [24]): 11.1 upbm affinity estimate (log intensity, higher = more binding, comparable within an allelic series) | binding signal (VAX1 [25]): 13.2 upbm affinity estimate (log intensity, higher = more binding, comparable within an allelic series) | binding signal (HOXA2 [26]): 10.9 upbm affinity estimate (log intensity, higher = more binding, comparable within an allelic series) | binding signal (HOXA7 [27]): 8.9 upbm affinity estimate (log intensity, higher = more binding, comparable within an allelic series) | binding signal (HOXA4 [28]): 12.5 upbm affinity estimate (log intensity, higher = more binding, comparable within an allelic series) | binding signal (HOXA2 [29]): 12.7 upbm affinity estimate (log intensity, higher = more binding, comparable within an allelic series) | binding signal (VAX1 [30]): 13 upbm affinity estimate (log intensity, higher = more binding, comparable within an allelic series) | binding signal (HOXB6 [31]): 12 upbm affinity estimate (log intensity, higher = more binding, comparable within an allelic series)

CGCAGACC
binding signal (HOXB4 [1]): 7.32 upbm affinity estimate (log intensity, higher = more binding, comparable within an allelic series) | binding signal (VENTX [2]): 8.16 upbm affinity estimate (log intensity, higher = more binding, comparable within an allelic series) | binding signal (VENTX [32]): 7.99 upbm affinity estimate (log intensity, higher = more binding, comparable within an allelic series) | binding signal (VENTX [8]): 8.12 upbm affinity estimate (log intensity, higher = more binding, comparable within an allelic series) | binding signal (HOXB4 [13]): 7.36 upbm affinity estimate (log intensity, higher = more binding, comparable within an allelic series)

CCCATTAA
binding signal (HOXB4 [1]): 13 upbm affinity estimate (log intensity, higher = more binding, comparable within an allelic series) | binding signal (VENTX [2]): 12.1 upbm affinity estimate (log intensity, higher = more binding, comparable within an allelic series) | binding signal (HOXB9 [3]): 10.1 upbm affinity estimate (log intensity, higher = more binding, comparable within an allelic series) | binding signal (HOXA4 [4]): 10.4 upbm affinity estimate (log intensity, higher = more binding, comparable within an allelic series) | binding signal (HOXC9 [5]): 12.9 upbm affinity estimate (log intensity, higher = more binding, comparable within an allelic series) | binding signal (VENTX [32]): 13.1 upbm affinity estimate (log intensity, higher = more binding, comparable within an allelic series) | binding signal (HOXA7 [6]): 11.8 upbm affinity estimate (log intensity, higher = more binding, comparable within an allelic series) | binding signal (HOXC10 [7]): 12.2 upbm affinity estimate (log intensity, higher = more binding, comparable within an allelic series) | binding signal (VENTX [8]): 12 upbm affinity estimate (log intensity, higher = more binding, comparable within an allelic series) | binding signal (HOXB6 [9]): 9.99 upbm affinity estimate (log intensity, higher = more binding, comparable within an allelic series) | binding signal (HOXA2 [10]): 12.5 upbm affinity estimate (log intensity, higher = more binding, comparable within an allelic series) | binding signal (HOXA4 [11]): 11.9 upbm affinity estimate (log intensity, higher = more binding, comparable within an allelic series) | binding signal (HOXB9 [12]): 12.2 upbm affinity estimate (log intensity, higher = more binding, comparable within an allelic series) | binding signal (HOXB4 [13]): 13.5 upbm affinity estimate (log intensity, higher = more binding, comparable within an allelic series) | binding signal (HOXC9 [14]): 12.9 upbm affinity estimate (log intensity, higher = more binding, comparable within an allelic series) | binding signal (HOXD13 [15]): 10.6 upbm affinity estimate (log intensity, higher = more binding, comparable within an allelic series) | binding signal (HOXC9 [16]): 12.9 upbm affinity estimate (log intensity, higher = more binding, comparable within an allelic series) | binding signal (HOXA2 [17]): 13.1 upbm affinity estimate (log intensity, higher = more binding, comparable within an allelic series) | binding signal (HOXD13 [18]): 11.8 upbm affinity estimate (log intensity, higher = more binding, comparable within an allelic series) | binding signal (HOXA4 [19]): 13.7 upbm affinity estimate (log intensity, higher = more binding, comparable within an allelic series) | binding signal (HOXC10 [20]): 12.2 upbm affinity estimate (log intensity, higher = more binding, comparable within an allelic series) | binding signal (VAX1 [21]): 12.9 upbm affinity estimate (log intensity, higher = more binding, comparable within an allelic series) | binding signal (HOXD13 [22]): 11.5 upbm affinity estimate (log intensity, higher = more binding, comparable within an allelic series) | binding signal (HOXB9 [23]): 12 upbm affinity estimate (log intensity, higher = more binding, comparable within an allelic series) | binding signal (HOXC9 [24]): 10.9 upbm affinity estimate (log intensity, higher = more binding, comparable within an allelic series) | binding signal (VAX1 [25]): 12.5 upbm affinity estimate (log intensity, higher = more binding, comparable within an allelic series) | binding signal (HOXA2 [26]): 10.7 upbm affinity estimate (log intensity, higher = more binding, comparable within an allelic series) | binding signal (HOXA7 [27]): 8.83 upbm affinity estimate (log intensity, higher = more binding, comparable within an allelic series) | binding signal (HOXA4 [28]): 11.1 upbm affinity estimate (log intensity, higher = more binding, comparable within an allelic series) | binding signal (HOXA2 [29]): 12.1 upbm affinity estimate (log intensity, higher = more binding, comparable within an allelic series) | binding signal (VAX1 [30]): 12.6 upbm affinity estimate (log intensity, higher = more binding, comparable within an allelic series) | binding signal (HOXB6 [31]): 12.3 upbm affinity estimate (log intensity, higher = more binding, comparable within an allelic series)

Source: article PMC11006913
